From article PMC7826789 (International Journal of Molecular Sciences, 2021)

Experiments:
Details in all cases: Compound Concentration (nM):1000
FGFR3 = tested on: FGFR3
FGFR4 = tested on: FGFR4
FGR = tested on: FGR
FLT1 = tested on: FLT1
FLT3(D835H) = tested on: FLT3(D835H)
FLT3(D835V) = tested on: FLT3(D835V)
FLT3(D835Y) = tested on: FLT3(D835Y)
FLT3(ITD) = tested on: FLT3(ITD)
FLT3(ITD,D835V) = tested on: FLT3(ITD,D835V)
FLT3(ITD,F691L) = tested on: FLT3(ITD,F691L)
FLT3(K663Q) = tested on: FLT3(K663Q)
FLT3(N841I) = tested on: FLT3(N841I)
FLT3(R834Q) = tested on: FLT3(R834Q)
FLT3-autoinhibited = tested on: FLT3-autoinhibited
FLT3 = tested on: FLT3
FLT4 = tested on: FLT4
FRK = tested on: FRK
FYN = tested on: FYN
GAK = tested on: GAK
GCN2(Kin.Dom.2,S808G) = tested on: T1, GCN2(Kin.Dom.2,S808G)
T1 construct: gene EIF2AK4
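Further: KINOMEscan scanMAX binding as percent activity remaining versus control; lower means stronger binding.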

Compound | Percent Control (FGFR3) [%] | Percent Control (FGFR4) [%] | Percent Control (FGR) [%] | Percent Control (FLT1) [%] | Percent Control (FLT3(D835H)) [%] | Percent Control (FLT3(D835V)) [%] | Percent Control (FLT3(D835Y)) [%] | Percent Control (FLT3(ITD)) [%] | Percent Control (FLT3(ITD,D835V)) [%] | Percent Control (FLT3(ITD,F691L)) [%] | Percent Control (FLT3(K663Q)) [%] | Percent Control (FLT3(N841I)) [%] | Percent Control (FLT3(R834Q)) [%] | Percent Control (FLT3-autoinhibited) [%] | Percent Control (FLT3) [%] | Percent Control (FLT4) [%] | Percent Control (FRK) [%] | Percent Control (FYN) [%] | Percent Control (GAK) [%] | Percent Control (GCN2(Kin.Dom.2,S808G)) [%]
COc1cccc(-c2c[nH]c3c(N/N=C/c4ccncc4)ncnc23)c1 [GW814408X] | 100 | 100 | 43 | 83 | 27 | 7.5 | 16 | 21 | 3.9 | 43 | 76 | 12 | 19 | 66 | 26 | 90 | 100 | 66 | 11 | 8.3
COc1cc(C=NNc2ncnc3c2cnn3-c2ccccc2)ccc1O [GW513184X] | 100 | 100 | 80 | 100 | 12 | 3 | 9.4 | 30 | 16 | 46 | 63 | 27 | 72 | 100 | 34 | 97 | 100 | 90 | 100 | 49
COc1cc(/C=N/Nc2ncnc3[nH]ncc23)ccc1O [GW578748X] | 100 | 100 | 63 | 89 | 25 | 0.2 | 25 | 43 | 4.5 | 11 | 75 | 100 | 56 | 84 | 71 | 100 | 100 | 92 | 13 | 18
CN(C)c1cc2c(Nc3ccc4c(cnn4Cc4ccccc4)c3)ncnc2cn1 [GW282974X] | 100 | 84 | 73 | 94 | 85 | 59 | 100 | 82 | 100 | 100 | 79 | 100 | 95 | 93 | 73 | 100 | 100 | 90 | 76 | 100
COc1ccc2c(-c3ccnc(Nc4cccc(OC(F)(F)F)c4)n3)cnn2n1 [GW810372X] | 100 | 100 | 96 | 73 | 0 | 46 | 55 | 49 | 65 | 89 | 30 | 55 | 73 | 86 | 23 | 100 | 100 | 100 | 66 | 85
CC1=C(C(=O)Nc2ccc3[nH]ncc3c2)C(c2ccc(Cl)c(Cl)c2)CC(=O)N1 (stereo not shown) [GSK299115A] | 84 | 57 | 86 | 100 | 100 | 75 | 87 | 100 | 80 | 94 | 78 | 100 | 93 | 100 | 100 | 100 | 63 | 70 | 95 | 100
COc1ccc(COc2ccc(Cc3cnc(N)nc3N)cc2OC)cc1 [GW632580X] | 95 | 98 | 81 | 98 | 100 | 100 | 81 | 87 | 100 | 99 | 79 | 75 | 97 | 99 | 100 | 90 | 100 | 100 | 95 | 100
CN1CCN(C(=O)c2ccc(NC(=O)Nc3ccc(N(C)c4ccnc(Nc5ccc(CS(C)(=O)=O)cc5)n4)cc3)cc2)CC1.Cl [GW830263A] | 100 | 100 | 57 | 0.4 | 0.8 | 1.2 | 5.3 | 0.3 | 8.9 | 6.8 | 0 | 0 | 0 | 7.3 | 1.5 | 2 | 80 | 98 | 18 | 100
COc1cc(N2CCN(C(C)C)CC2)ccc1Nc1nc(Nc2ccc(F)cc2C(=O)NC[C@@H](O)CO)c2cc[nH]c2n1 [GSK1392956A] | 97 | 95 | 81 | 94 | 100 | 69 | 68 | 88 | 79 | 40 | 100 | 74 | 100 | 95 | 78 | 85 | 100 | 100 | 6.9 | 48
NS(=O)(=O)c1ccc(Nc2ncc(-c3ccccc3)o2)cc1 [GW572399X] | 100 | 100 | 98 | 100 | 70 | 8.5 | 80 | 53 | 29 | 42 | 9.2 | 21 | 14 | 2 | 11 | 100 | 100 | 100 | 99 | 80
COc1ccc2[nH]c3c4[nH]c5ccc(OC)cc5c4c4c(c3c2c1)C(=O)NC4=O [GW296115X] | 93 | 85 | 68 | 79 | 12 | 4 | 16 | 2.1 | 0 | 3.6 | 9.7 | 0 | 6.3 | 53 | 28 | 71 | 88 | 84 | 0.3 | 74
CCS(=O)(=O)c1ccc(OC)c(Nc2ncc(-c3cccc(F)c3)o2)c1 [GW621970X] | 11 | 87 | 24 | 45 | 0.6 | 0 | 39 | 5.8 | 0 | 25 | 7.9 | 56 | 29 | 7.9 | 5 | 5 | 16 | 26 | 63 | 71
C/C(Nc1ccc(S(N)(=O)=O)cc1)=C1/C(=O)Nc2ccccc21 [GW335962X] | 97 | 100 | 78 | 100 | 87 | 0.3 | 76 | 100 | 0.8 | 3 | 60 | 83 | 40 | 7.7 | 56 | 100 | 96 | 90 | 61 | 100
COc1cc2ncnc(Nc3ccc4c(cnn4Cc4ccccc4)c3)c2cc1OC.Cl [GW282449A] | 100 | 100 | 68 | 100 | 68 | 34 | 83 | 96 | 90 | 100 | 49 | 47 | 83 | 100 | 45 | 95 | 100 | 100 | 90 | 100
O=C1Nc2ccc(C(=O)c3ccco3)cc2C1=Cc1cc(Cl)c(O)c(Cl)c1 [GW406108X] | 78 | 100 | 81 | 57 | 18 | 2.2 | 15 | 47 | 12 | 29 | 83 | 54 | 73 | 84 | 71 | 100 | 100 | 92 | 5.9 | 71
COc1cccc(-n2ncc3c(N/N=C/c4ccncc4)ncnc32)c1 [GW784752X] | 100 | 100 | 72 | 100 | 22 | 4 | 48 | 67 | 10 | 55 | 75 | 36 | 77 | 85 | 76 | 100 | 100 | 75 | 48 | 65
COc1cc2ncn(-c3cc(O[C@H](C)c4ccccc4Cl)c(C(N)=O)s3)c2cc1OC [GSK237701A] | 57 | 100 | 67 | 69 | 11 | 0 | 28 | 33 | 5.9 | 21 | 6.5 | 3.3 | 14 | 95 | 21 | 9.4 | 100 | 100 | 17 | 31
COc1ccccc1-c1cc(/C=C2\C(=O)Nc3ncc(Br)cc32)cc(Br)c1O [GW442130X] | 100 | 100 | 100 | 100 | 86 | 73 | 40 | 100 | 92 | 100 | 100 | 85 | 87 | 100 | 100 | 96 | 100 | 93 | 83 | 79
COC(=O)Nc1nc2ccc(Oc3ccc(NC(=O)Nc4cc(C(F)(F)F)ccc4F)cc3)cc2s1.Cl [GW693917A] | 70 | 91 | 71 | 3 | 2.3 | 13 | 24 | 4.3 | 83 | 44 | 1 | 89 | 11 | 65 | 2.4 | 2.4 | 15 | 52 | 97 | 100
Cl.O=C(Nc1ccc(Oc2ccc3[nH]c(NC(=O)c4ccccc4)nc3c2)cc1)Nc1cc(C(F)(F)F)ccc1F [GW709042A] | 100 | 100 | 82 | 5.1 | 2.8 | 28 | 14 | 3.7 | 95 | 56 | 2.6 | 0 | 15 | 90 | 2.4 | 12 | 71 | 100 | 100 | 84
